Screening results as filed in PubChem BioAssay.
TDP1 cell CPT – qHTS for Inhibitors of human tyrosyl-DNA phosphodiesterase 1 (TDP1): qHTS in cells in presence of CPT; Potency, µM (top dose mostly 46.2 µM), inactives show at the highest dose activity change, negative = growth inhibition, usual class: inhibitors; chicken DT40 Tdp1-/-;hTDP1 cells + 20 nM CPT, ATP luminescence, 48 h; actives 12% (n = 420,000); also: nearly all actives have a fitted effect of over 55% in size
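Cell growth measured by CellTiter-Glo luminescence after a minimum 48 h, 37 C compound exposure with 20 nM CPT in Tdp1-knockout DT40 cells stably expressing hTDP1, seeded 400/well; qHTS titration format.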
VDR inh – Inhibitors of the vitamin D receptor (VDR): qHTS. actives 0.93% (n = 400,000). Potency, µM, for inactives: max response, negative = inhibition, actives largely listed as inhibitors. Vitamin D3 receptor (Homo sapiens), P11473. AID 504847, 2011. VDR-SRC2-3 peptide fluorescence polarization, 2 h
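Two reagent solutions held at 4 deg C in the dark were dispensed, compounds pinned at 23 nl, and the mixture incubated 2 h at room temperature. Read-out: fluorescence polarization of VDR–SRC2-3 peptide binding.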
PLK1 PBD block – qHTS for Inhibitors of PLK1-PDB (polo-like kinase 1 - polo-box domain): Primary Screen. Serine/threonine-protein kinase PLK1 (Homo sapiens), P53350. Potency, µM, without a hit: max response, negative = inhibition, hits mostly inhibitors. Plk1 PBD binding of FITC phosphopeptide, fluorescence polarization. actives 2.8% (n = 360,000). AID 720504, 2013; also: series mostly up to about 57 µM; nearly all actives have a fitted effect of over 65% in size
TDP1 cell noCPT – qHTS for Inhibitors of human tyrosyl-DNA phosphodiesterase 1 (TDP1): qHTS in cells in absence of CPT; AID 686978, 2013; DT40 Tdp1-/- hTDP1 cells, no CPT, ATP luminescence, 48 h; Potency, µM (titrated, usually from 46.2 µM), without a hit: at the top dose activity change, negative = growth inhibition, most hits filed as inhibitors; actives 15% (n = 420,000); also: nearly all actives have a fitted effect of over 55% in size
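Chicken DT40 Tdp1-/- cells stably complemented with human TDP1 were seeded at 400 cells/well with DMSO in place of 20 nM camptothecin. After compound pinning, cells grew at least 48 hr at 37 °C; viability read by CellTiter-Glo luminescence.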
TDP1 block – qHTS Assay for Inhibitors of Tyrosyl-DNA Phosphodiesterase (TDP1); Tyrosyl-DNA phosphodiesterase 1 (Homo sapiens), Q9NUW8; recombinant TDP1, AlphaScreen DNA substrate cleavage; Potency, µM (highest dose often 130 µM), without a hit: at the top dose activity change, negative = inhibition, hits mostly inhibitors; actives 0.28% (n = 350,000); also: nearly all actives have a fitted effect of over 40% in size
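Steps: enzyme plus compound, 15 min RT; add biotin/phosphotyrosine-FITC oligonucleotide (15 nM final), react 5 min; add donor/acceptor beads (10 ug/ml final), 10 min; read AlphaScreen. Tdp1 at 1 nM final.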
GCN5L2 inh – qHTS Assay for Inhibitors of GCN5L2; Histone acetyltransferase KAT2A (Homo sapiens), Q92830; GCN5L2 HAT assay, ThioGlo1 CoA-SH fluorescence; Potency, µM (titrated, usually from 58.9 µM), inactives show at the top dose activity change, negative = inhibition, usual class: inhibitors; actives 0.21% (n = 390,000); AID 504327, 2011
Target sequence (Q92830 whole entry, looked up): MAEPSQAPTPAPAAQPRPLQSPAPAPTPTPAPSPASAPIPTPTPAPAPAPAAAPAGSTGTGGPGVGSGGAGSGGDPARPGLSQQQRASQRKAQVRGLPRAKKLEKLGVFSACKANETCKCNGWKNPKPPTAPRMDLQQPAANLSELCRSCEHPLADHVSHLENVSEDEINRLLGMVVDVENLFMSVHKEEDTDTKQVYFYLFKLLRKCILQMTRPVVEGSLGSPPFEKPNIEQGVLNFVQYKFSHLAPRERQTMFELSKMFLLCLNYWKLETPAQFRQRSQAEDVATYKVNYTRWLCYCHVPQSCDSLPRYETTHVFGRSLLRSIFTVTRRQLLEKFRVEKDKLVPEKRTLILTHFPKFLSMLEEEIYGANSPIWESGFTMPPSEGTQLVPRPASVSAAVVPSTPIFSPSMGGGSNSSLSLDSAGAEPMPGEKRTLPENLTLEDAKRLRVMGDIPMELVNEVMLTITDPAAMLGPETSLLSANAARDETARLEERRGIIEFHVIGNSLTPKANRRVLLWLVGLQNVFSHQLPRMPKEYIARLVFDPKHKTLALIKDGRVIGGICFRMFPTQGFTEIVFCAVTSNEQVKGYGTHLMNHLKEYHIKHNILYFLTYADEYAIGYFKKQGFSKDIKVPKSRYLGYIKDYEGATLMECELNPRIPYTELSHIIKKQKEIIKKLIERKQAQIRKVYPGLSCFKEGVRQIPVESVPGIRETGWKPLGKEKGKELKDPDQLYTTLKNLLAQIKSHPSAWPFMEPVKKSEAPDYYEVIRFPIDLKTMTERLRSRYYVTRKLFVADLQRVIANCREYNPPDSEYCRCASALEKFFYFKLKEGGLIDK
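GCN5L2 (20nM final) in 50mM HEPES, 0.1mM EDTA pH 7.5, 0.01% Tween-20 was preincubated 15 min at room temperature with compound, then given ThioGlo1 (50uM), H3(1-25) peptide (75uM) and acetyl-CoA (70uM); CoA-thiol fluorescence (Ex340/Em540) was read at 0 and 20 min.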
* marks the source's active call; other numbers are inactive results; ? = inconclusive; . = no result shown; [ ] = another dose, or the depositor's remark. An excerpt weighted towards active compounds, which were near 18% of everything screened. Calls follow the shape of the dose curve; as a rule, active = well fitted curve in the direction sought with a large enough effect; inconclusive = small, poorly fitted or top-dose-only effect, or another doubt; inactive = no such curve, though single readings can be large; an effect the other way counts as inactive or inconclusive. % is scaled to controls: 0 for no effect and ±100 for the full control effect; potency is read from the fitted curve at half-maximal effect.

SMILES	TDP1 cell CPT	VDR inh	PLK1 PBD block	TDP1 cell noCPT	TDP1 block	GCN5L2 inh
Cc1cccc(COc2ccc(-c3cc(C(F)(F)F)n4nc(C)cc4n3)cc2)c1	?	-12.2%	.	?	-4.5%	-20.4%
CC1=CC(=O)C=C(C)C1=NOS(=O)(=O)c1ccccc1	1.3µM*	-0.3%	-25.9%	2.06µM*	9.1%	-19.0%
CC1(C)OC(c2ccccc2)=C/C(=C\C=N\NC(=O)c2ccncc2)O1	?	9.2%	1.8%	?	12.6%	-7.9%
Cc1ccc2[nH]c(=O)c(CN(CCCN(C)C)C(=S)NCCc3ccccc3)cc2c1	?	-7.4%	-10.7%	?	6.0%	-3.2%
COc1ccc(S(=O)(=O)N2Cc3ccccc3CC2C(=O)Nc2cc(Cl)ccc2Cl)cc1 (stereo unspecified)	?	0.0%	.	?	-0.6%	-4.5%
CCN(CC)CCN(C(=O)c1ccc2c(c1)CCCC2)c1nc2ccc(OC)cc2s1	18.4µM*	-1.4%	-8.8%	?	11.5%	-3.0%
Cc1ccc(C(=O)Nc2ccc(S(=O)(=O)O)c3cc(S(=O)(=O)O)cc(S(=O)(=O)O)c23)cc1NC(=O)c1cccc(NC(=O)Nc2cccc(C(=O)Nc3cc(C(=O)Nc4ccc(S(=O)(=O)O)c5cc(S(=O)(=O)O)cc(S(=O)(=O)O)c45)ccc3C)c2)c1	7.6%	22.4µM*	.	?	4.47µM*	?
CCN(CC(=O)Nc1c(F)cccc1F)C(=O)c1ccc(N2CCCC2=O)cc1	5.5%	2.9%	-5.6%	-0.5%	-3.9%	-14.8%
CC(C)C(=O)OCc1cc(=O)n2nc(C3CC3)sc2n1	-17.1%	17.3%	.	6.0%	4.5%	-28.5%
O=C(NCC1CCN(Cc2cccc(Cl)c2)CC1)Nc1ccc(Cl)cc1	?	?	-4.3%	?	.	-18.1%
COc1ccc(NC(=O)COc2ccc(C(=O)OCC(=O)N(C(C)C)C(C)C)cc2OC)cc1	?	-8.1%	23.8µM*	?	2.6%	-5.1%
CCCCOc1ccc(C(=O)Nc2ccc(CN3CCOCC3)cc2)cc1	13µM*	8.5%	4.0%	?	.	-5.8%
CC(C)(C)[C@H]1COC(=O)CC/C=C\C[C@@H](CC(=O)N[C@H](CO)Cc2ccccc2)C(=O)N1	-2.7%	-6.7%	-13.8%	-2.3%	0.5%	0.3%
C=C(C)Cn1c(=O)c2c(nc3n2CCCN3CCc2ccccc2)n(C)c1=O	?	6.2%	-0.3%	13µM*	4.0%	-2.4%
CCC(=O)NC(c1ccc(OC)c(OC)c1)c1cc(Cl)c2cccnc2c1O (stereo unspecified)	4.11µM*	2.1%	-11.6%	4.61µM*	7.2%	-19.3%
CCOc1cc(CNCc2cccnc2)cc(Br)c1OCC(N)=O	-6.6%	-9.7%	-8.0%	-4.3%	4.5%	-11.5%
CCOC(=O)C1CCN(C(=O)CC(C)c2ccccc2)CC1 (stereo unspecified)	18.4µM*	?	23.8µM*	?	-1.0%	.
CCCS(=O)(=O)c1nc(S(=O)(=O)c2ccc(C)cc2)c(NC)s1	-2.8%	8.3%	.	-14.3%	2.5%	0.5%
Cn1c(-c2cccc([N+](=O)[O-])c2)cnc1NCc1cccc(F)c1	?	-9.2%	-4.1%	20.6µM*	.	-8.4%
Cc1ccc(C(=O)N/N=C\c2ccc([N+](=O)[O-])o2)cn1	?	6.3%	-0.6%	11.6µM*	0.0%	-6.0%
CCOC(=O)C1=C(C)Nc2ccccc2N=C1NC(=O)Cc1ccc(OC)cc1	-13.5%	4.6%	-14.5%	1.5%	5.3%	2.6%
COP(=O)(OC)C(Nc1ccc(C)cc1)c1ccc(Br)cc1 (stereo unspecified)	-6.5%	10.5%	-3.3%	-25.6%	.	.
CC(C)(C)NC(=O)[C@]1(C)CCC[C@@]2(C)C3CC[C@@]4(C)C[C@]3(CCC21)CC4=O (stereo partly specified)	?	-20.3%	-11.7%	-24.5%	0.0%	-8.7%
COc1cc(C2C(C#N)=C(N)Oc3cc(C)oc(=O)c32)cc(OC)c1OC (stereo unspecified)	?	-17.8%	-2.4%	23.1µM*	4.7%	-5.2%
CCN1C(=NCCc2cccs2)N[C@@H](c2cccs2)C(C(=O)OC)=C1C	6.51µM*	-15.0%	-3.3%	20.6µM*	.	1.2%
SMILES	TDP1 cell CPT	VDR inh	PLK1 PBD block	TDP1 cell noCPT	TDP1 block	GCN5L2 inh
O=C(NC1CCCCC1)c1cc2nc3c(c(C(F)(F)F)n2n1)CCCC3	?	8.5%	-15.3%	20.6µM*	2.1%	0.3%
Nc1ccn([C@@H]2O[C@H](C(=O)N[C@H]3c4ccccc4C[C@H]3O)[C@@H](O)[C@H]2O)c(=O)n1	17.5%	.	-3.1%	4.1%	.	.
CCOc1ccc(NC(=O)CSc2nc3c([nH]c4ccccc43)c(=O)n2C)cc1	-3.7%	?	-4.0%	-12.8%	-0.6%	0.2%
COC(=O)[C@]12CCCCC=C1N(CCc1ccc(OC)c(OC)c1)C(=O)[C@H](CC(=O)NCc1ccccc1)C2	?	.	5.1%	20.6µM*	.	.
CN1CCN(c2ccc(-c3cccc(NC(=O)COc4ccccc4)c3)nn2)CC1	?	8.3%	-1.2%	20.6µM*	.	-0.4%
CCCNC(=O)N1CCN(c2nc(C(C)C)c3c(c2C#N)CC(C)(C)OC3)CC1	29.1µM*	-3.4%	-19.0%	-63.3%	-2.0%	-2.0%
COc1ccccc1N(C)S(=O)(=O)c1ccc(Cl)c(C(=O)NCCCN2CCOCC2)c1	-24.1%	1.8%	-0.1%	-4.8%	-0.1%	?
CC(C)CN(CC(C)C)CC(O)COc1ccccc1Br (stereo unspecified)	?	11.0%	-15.3%	14.6µM*	-4.5%	-0.7%
O=C(NC1CC(=O)N(c2ccc(F)cc2)C1)c1cc2ccccc2o1 (stereo unspecified)	-18.1%	24.8%	.	-12.8%	0.0%	-4.2%
Cc1ccc2nc(C3CCCCC3)c(Cc3ccccc3C(F)(F)F)n2c1	-102.3%	.	-4.2%	16.4µM*	.	.
CCN(CC)S(=O)(=O)c1cc(-c2onc(C)c2C)ccc1OC	?	10.0%	.	?	5.3%	21.8%
CCOC(=O)c1cnn(-c2ccc(C(=O)Nc3cccc(C(C)=O)c3)cc2)c1N	2.06µM*	14.4%	.	?	3.4%	1.2%
FC(F)(F)c1ccccc1Cc1c(C2CCCCC2)nc2c3ccccc3ccn12	?	.	-1.1%	?	.	.
CNS(=O)(=O)c1cc(-c2nnc(N3CCOCC3)c3ccccc23)ccc1C	-0.6%	-5.8%	2.4%	-3.2%	.	.
COC(=O)[C@]12CCCCC=C1N(Cc1cccc3ccccc13)C(=O)[C@H](CC(=O)NCCC(C)C)C2	18.4µM*	.	-10.6%	14.6µM*	.	.
